Test [1] can be described thus: NCI Yeast Anticancer Drug Screen. Data for the rad50 strain (AID 155).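 Also: 0% = growth of vehicle-only cultures of the same strain.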 To be noted: S. cerevisiae rad50 strain growth inhibition; at 50.0 µM; stronger effect = higher value. The method, boiled down:
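Relative growth inhibition (compound vs vehicle) was measured in yeast with a defined repair-gene alteration.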

A short description of test [2]: NCI Yeast Anticancer Drug Screen. Data for the mec2-1 strain (AID 157). The note with it: S. cerevisiae mec2-1 strain, at 50.0 µM, stronger effect = higher value. A digest of the protocol: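 Growth inhibition is read against vehicle-treated controls after compound exposure of the mec2-1 yeast strain, which is defective in DNA damage repair or cell cycle control.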
The nature of test [3]: NCI Yeast Anticancer Drug Screen. Data for the sgs1 mgt1 strain (AID 161).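 Also: 0% = growth of cultures given vehicle only.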 The note with it: S. cerevisiae sgs1 mgt1 strain, at 50.0 µM, stronger effect = higher value. The method, boiled down:
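Compounds are added to genetically altered yeast, and growth is compared with cultures given vehicle alone to give percent inhibition.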

The nature of test [4]: NCI Yeast Anticancer Drug Screen. Data for the cln2 rad14 strain (AID 165).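 Also: 0% = growth equal to vehicle treated cultures.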 The note with it: S. cerevisiae cln2 rad14 strain, at 50.0 µM, stronger effect = higher value. The method, boiled down:
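Growth inhibition, relative to vehicle-treated controls, is the read-out. The test organism is a yeast strain with defined genetic alterations, cln2 rad14.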

A short description of test [5]: NCI Yeast Anticancer Drug Screen. Data for the bub3 strain (AID 167). To be noted: S. cerevisiae bub3 mutant strain, at 50.0 µM, stronger effect = higher value. A digest of the protocol: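 Screening used yeast with an engineered genetic alteration affecting cell cycle control. Compound-exposed cultures were compared with vehicle cultures, and reduced growth was taken as inhibition.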

A short description of test [6]: NCI Yeast Anticancer Drug Screen. Data for the mlh1 rad18 strain (AID 175). The note with it: S. cerevisiae mlh1 rad18 strain growth inhibition; at 50.0 µM; stronger effect = higher value. The method, boiled down:
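Cells of a genetically altered yeast strain, deficient in DNA damage repair, were treated with compound. Their growth was then compared with that of vehicle-treated cultures to give inhibition.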

Compounds without any hit were thinned out: in the full panel of roughly 79,000, 15% have a hit. Values without a mark were called inactive. Active and inactive are the calls of the source. Rule as the data show it: active = growth inhibition above about 70%; inactive = the rest.

On to `Cc1c(Cl)c(N)c(Cl)c(Cl)c1Cl`, for which the growth inhibition in test [1] was 15.7%; in test [2], -4.5%; in test [3] it was 19.1%; in test [4], -7.3%; in test [5] it was 28.6%; in test [6], 8.75%.
In the case of `Cc1ccc(S(=O)(=O)CCOC(=O)Nc2ccccc2)cc1`, the growth inhibition is 2.5% in test [1]; 12.6% in test [2]; 1.7% in test [3]; -12.4% in test [4]; -14.6% in test [5]; 11.5% in test [6].
Regarding `COc1ccc2c(c1)CC[C@@H]1[C@@H]2CC[C@]2(C)[C@H](S)CC[C@@H]12`, the growth inhibition is -3.45% in test [1]; -15.7% in test [2]; 21.4% in test [3]; -41% in test [4]; 18.1% in test [5]; -7.3% in test [6].
`CCn1c(=NC(=O)c2ccccc2O)sc2ccccc21`: the growth inhibition in test [1] is 16.5%; in test [2], 4%; in test [3] it was 2.15%; in test [4], 17.9%; in test [5] it was -5.7%; in test [6] it was -3.05%.
Regarding `CCCCCCCCCCCCC(O)C(=O)O` (stereo not drawn), the growth inhibition in test [1] was 12.3%; in test [2], -17.9%; in test [3], 10.2%; in test [4], 12.8%; in test [5], 35.7%; in test [6], -39.7%.
Regarding `c1ccc(Cc2ncc(-c3ccccc3)cc2-c2ccccc2)cc1`, the growth inhibition was -19.4% in test [1]; -14.8% in test [2]; 3.1% in test [3]; 3.65% in test [4]; 7.3% in test [5]; 4.2% in test [6].
On to `C[n+]1cccc2cc([N+](=O)[O-])ccc21`, for which the growth inhibition in test [1] is -21.6%; in test [2] it was -6.8%; in test [3], 4.35%; in test [4], -77.7%; in test [5], 3.9%; in test [6], -13.3%.
For the molecule `COc1cc(OC)c(OCc2ccccc2)c(OC)c1`, the growth inhibition in test [1] was 12.2%; in test [2], 0.25%; in test [3] it was -0.25%; in test [4], 2.45%; in test [5] it was -2.5%; in test [6], -17.2%.
For the molecule `Cc1cc(C)c(C#N)c(SC(C(=O)Nc2cc(C(F)(F)F)ccc2Cl)c2ccccc2)n1` (stereo not drawn), the growth inhibition in test [1] is 2.35%; in test [2] it was -13.2%; in test [3], 23.6%; in test [4], 19.1%; in test [5] it was 2.95%; in test [6] it was 8.25%.
In the case of `CSc1nc(C)cc(Nc2ccc(O)c(CN3CCOCC3)c2)n1`, the growth inhibition is 6.1% in test [1]; -3.25% in test [2]; -22% in test [3]; -33.1% in test [4]; -52% in test [5]; 9.4% in test [6].
`O=c1[nH]nc(Cc2ccccc2)n1/N=C\c1ccccc1`: the growth inhibition in test [1] was -38.6%; in test [2], -20.6%; in test [3] it was -28.1%; in test [4], -11.3%; in test [5] it was -16.1%; in test [6], -43.2%.
On to `Cc1cccc(-c2cc(=O)c3c(C)cc(C)nc3[nH]2)c1`, for which the growth inhibition is -2.1% in test [1]; 2.7% in test [2]; 21.9% in test [3]; 24.8% in test [4]; 24.1% in test [5]; -39.4% in test [6].
In the case of `CCN(CC)c1ncnc2n[nH]nc12`, the growth inhibition in test [1] is -1.5%; in test [2], -15.6%; in test [3], -18%; in test [4], -27.9%; in test [5], -28.5%; in test [6] it was 3.45%.
For the molecule `Cc1cc(S(=O)(=O)Nc2nc(N)n(C)n2)c(S)cc1Cl`, the growth inhibition in test [1] was -19.1%; in test [2], -18.3%; in test [3], -3.3%; in test [4], -3.1%; in test [5], -29.2%; in test [6] it was -1.85%.
For the molecule `CC(=O)OCC12C(OC(C)=O)C(=O)C3C(OC(C)=O)C14OC3(C)COC(=O)c1cccnc1C(C)C(C)C(=O)OC(C(OC(C)=O)C2OC(C)=O)C4(C)O` (stereo not drawn), the growth inhibition in test [1] was -24.6%; in test [2], -31.4%; in test [3], -24.1%; in test [4], 7.85%; in test [5], -16.1%; in test [6] it was -85%.
With `CCOc1nc(N)nc(C)c1N=Nc1cccc([N+](=O)[O-])c1`, the growth inhibition in test [1] was 20.9%; in test [2], 8.55%; in test [3], 7%; in test [4], -7.35%; in test [5], 36%; in test [6], 32%.
In the case of `CCOP(=O)(OCC)/C(C#N)=C\c1ccc(N(C)C)cc1`, the growth inhibition in test [1] was 13.5%; in test [2], 6.3%; in test [3], 10.2%; in test [4], -13.7%; in test [5], 6.35%; in test [6] it was -0.65%.
Turning to `CC12NN=NC1C(=O)NC2=O` (stereo not drawn), the growth inhibition in test [1] is 0.85%; in test [2], -0.75%; in test [3] it was 20.6%; in test [4], 12%; in test [5], -3.1%; in test [6], -5.05%.
As to `CC1OC(c2ccccc2)C(=O)N1C1(C)C(=O)N2CCOC21c1ccccc1` (stereo not drawn), the growth inhibition is 8.4% in test [1]; 11.2% in test [2]; 2.15% in test [3]; 5% in test [4]; -1.95% in test [5]; -3.05% in test [6].
Turning to `CN(NC(=O)/C(=C\c1ccccc1Cl)NC(=O)c1ccccc1)c1cn[nH]c(=O)c1Cl`, the growth inhibition is -13.2% in test [1]; -11.8% in test [2]; -16.4% in test [3]; 9.1% in test [4]; -3.75% in test [5]; -6.85% in test [6].
Consider `CCCCC(C)C(=O)CC(SCC)c1ccc(Cl)c(Cl)c1` (stereo not drawn), for which the growth inhibition was 19.6% in test [1]; -26.9% in test [2]; 17.3% in test [3]; -12.4% in test [4]; 8.2% in test [5]; -0.95% in test [6].
In the case of `COc1cc2c(c(OC)c1OC)-c1ccc(S(C)(=O)=O)c(=O)cc1[C@@H](NC(C)=O)CC2`, the growth inhibition in test [1] is 3.25%; in test [2] it was -7.1%; in test [3], 3.2%; in test [4], 4.7%; in test [5] it was -35%; in test [6], -44.4%.
For `Nc1cccc2cccc(N)c12`, the growth inhibition in test [1] was 51.9%; in test [2], 2.1%; in test [3], 41.5%; in test [4] it was 15.3%; in test [5] it was 9.65%; in test [6], 45%.
As to `COc1ccc(C(=O)c2ccccc2)cc1OC`, the growth inhibition in test [1] is 2.95%; in test [2] it was 13.8%; in test [3], -4.25%; in test [4], -21.4%; in test [5], -1.2%; in test [6] it was -7.85%.
In the case of `COC(=O)c1ccccc1N=Cc1cc(Cl)ccc1O`, the growth inhibition was 21.5% in test [1]; 23.1% in test [2]; 35.9% in test [3]; 6.1% in test [4]; 19.6% in test [5]; 88.2% (active) in test [6].
On to `COC(=O)C1CCC(=O)N1CN(C(C)=O)c1cc(OC)ccc1OC` (stereo not drawn), for which the growth inhibition is 14.9% in test [1]; -0.05% in test [2]; 2.85% in test [3]; 6.45% in test [4]; -5.15% in test [5]; -50.1% in test [6].
`CCOC(=O)c1c(/N=C/c2ccc(N(C)C)cc2)sc2c1CCCC2`: the growth inhibition was 14.2% in test [1]; 13.8% in test [2]; 17.3% in test [3]; 23.6% in test [4]; 17.8% in test [5]; 5.85% in test [6].
On to `Cc1nn(C(=O)CC(=O)Nc2ccccc2Cl)c(C)c1N=Nc1ccccc1F`, for which the growth inhibition in test [1] is -13.7%; in test [2], 4%; in test [3], -27.6%; in test [4], 21.9%; in test [5] it was 2.7%; in test [6], -14.6%.
`O=C(Nc1cccc2ccccc12)OC1CCCC1`: the growth inhibition was 1.2% in test [1]; -12.4% in test [2]; -14.4% in test [3]; -53.7% in test [4]; 6.35% in test [5]; -28.6% in test [6].
Regarding `Nc1c(I)cc(C(=O)O)c(O)c1I`, the growth inhibition in test [1] is 2.45%; in test [2] it was -26.6%; in test [3], -15.3%; in test [4] it was 4.65%; in test [5], -5.75%; in test [6] it was -9.15%.
Turning to `CC1(c2cccc(N)c2)OCCO1`, the growth inhibition was 7.4% in test [1]; -7.2% in test [2]; 7.35% in test [3]; -7.9% in test [4]; 12.7% in test [5]; 11.9% in test [6].
In the case of `CC(C)(N)C(=O)O`, the growth inhibition in test [1] is 1.2%; in test [2] it was 24.5%; in test [3], 24.6%; in test [4] it was -10.9%; in test [5], -12.1%; in test [6] it was -6.85%.
Regarding `CCOC(=O)C(C(=O)OCC)=C1c2ccccc2Oc2ccccc21`, the growth inhibition in test [1] is 39.1%; in test [2], 8%; in test [3] it was 14.7%; in test [4], -17.6%; in test [5], 33.5%; in test [6] it was 46%.
Consider `O=c1oc2ccc3ccccc3c2c2c1CCCCC2`, for which the growth inhibition is -13.9% in test [1]; -4.05% in test [2]; -14.8% in test [3]; -22.1% in test [4]; -8.05% in test [5]; -26.5% in test [6].
In the case of `O=C(c1ccccc1)N1OCCCc2ccccc21`, the growth inhibition in test [1] is 17.5%; in test [2] it was 7.9%; in test [3], 19.2%; in test [4], 2.7%; in test [5] it was 13.3%; in test [6], 20.4%.
As to `CC(=O)OC(C(=O)Nc1nncs1)c1ccccc1` (stereo not drawn), the growth inhibition in test [1] was 7.05%; in test [2] it was -22.9%; in test [3] it was 7.25%; in test [4], 8.05%; in test [5] it was 11.2%; in test [6] it was 18.1%.
Turning to `CC(=O)c1cc(C(C)=O)c(CC(=O)C(=O)Nc2cccc(C)c2C)nc1CC(=O)C(=O)Nc1cccc(C)c1C`, the growth inhibition is 2.9% in test [1]; -6.3% in test [2]; 16.5% in test [3]; -19.2% in test [4]; -9.6% in test [5]; -18.5% in test [6].
On to `O=c1cc(NC(c2ccccc2)c2ccccc2)[nH]c(=O)[nH]1`, for which the growth inhibition is -5.25% in test [1]; 22.1% in test [2]; 8.95% in test [3]; -10.4% in test [4]; 19.1% in test [5]; 27.6% in test [6].

These data come from PubChem BioAssay (NCI).
